The campaign covered roughly 310,000 compounds. About 14,000 (4.5%) showed an effect of 50% or more. The effect is printed as a negative number. The sample holds strong results, similar compounds and a random draw of the others, so the mix is not that of the screen.
Molecular target: human ether-à-go-go-related gene (hERG) potassium channel (human, UniProt Q12809)
Assay: primary screen, population patch clamp on CHO cells stably expressing hERG; higher = less effect of the substance
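Note: peak tail current of the secondary pulse compared with the same well before compound.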

Chain of human ether-à-go-go-related gene (hERG) potassium channel (Q12809 whole entry, looked up): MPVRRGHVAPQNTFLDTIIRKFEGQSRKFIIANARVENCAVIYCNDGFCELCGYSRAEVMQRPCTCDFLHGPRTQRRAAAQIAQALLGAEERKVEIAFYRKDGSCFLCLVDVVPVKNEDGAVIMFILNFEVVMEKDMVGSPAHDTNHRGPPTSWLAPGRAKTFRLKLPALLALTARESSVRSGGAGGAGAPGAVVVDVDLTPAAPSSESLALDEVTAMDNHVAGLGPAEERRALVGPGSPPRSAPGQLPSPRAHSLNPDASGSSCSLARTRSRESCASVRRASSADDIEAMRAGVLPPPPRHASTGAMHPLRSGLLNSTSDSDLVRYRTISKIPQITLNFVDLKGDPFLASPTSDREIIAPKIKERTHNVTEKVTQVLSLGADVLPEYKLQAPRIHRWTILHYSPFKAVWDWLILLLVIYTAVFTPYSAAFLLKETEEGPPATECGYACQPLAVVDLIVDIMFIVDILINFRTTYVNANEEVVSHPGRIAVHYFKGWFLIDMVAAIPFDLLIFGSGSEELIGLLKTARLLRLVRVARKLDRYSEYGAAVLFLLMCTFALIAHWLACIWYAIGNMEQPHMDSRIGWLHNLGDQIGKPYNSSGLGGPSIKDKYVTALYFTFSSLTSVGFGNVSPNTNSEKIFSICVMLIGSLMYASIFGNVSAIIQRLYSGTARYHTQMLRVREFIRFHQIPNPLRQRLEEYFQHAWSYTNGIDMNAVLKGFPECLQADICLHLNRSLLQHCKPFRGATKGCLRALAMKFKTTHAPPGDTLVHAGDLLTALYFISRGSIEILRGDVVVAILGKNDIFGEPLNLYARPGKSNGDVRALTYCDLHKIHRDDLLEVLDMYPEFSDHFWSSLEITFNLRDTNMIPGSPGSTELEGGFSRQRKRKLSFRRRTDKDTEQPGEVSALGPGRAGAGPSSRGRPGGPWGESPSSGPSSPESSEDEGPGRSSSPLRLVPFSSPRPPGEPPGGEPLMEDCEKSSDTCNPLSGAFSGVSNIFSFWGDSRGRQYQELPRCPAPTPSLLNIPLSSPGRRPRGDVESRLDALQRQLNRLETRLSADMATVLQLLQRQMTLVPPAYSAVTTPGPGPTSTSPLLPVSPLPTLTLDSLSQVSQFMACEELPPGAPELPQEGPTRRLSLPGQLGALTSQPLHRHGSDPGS

First: COc1ccc(OC)c(/C=N/n2c(COc3ccccc3)n[nH]c2=S)c1
Second: Cn1c(-c2cccc3ccccc23)n[nH]c1=S
The “hERG current change (%, negative = inhibition) at 10uM” value of the first is lower: 12.2% for the first, 21.9% for the second.

Going from `CCOc1ccc(-c2noc(-c3cccnc3)n2)cc1OCC` to `CCOc1ccc(C(=O)NCC(=O)N2CC=C(c3ccccc3)CC2)cc1OCC`, the “hERG current change (%, negative = inhibition) at 10uM” value falls from 13.7% to -62.9%.

Going from `O=c1[nH]nc(Cc2ccc3ccccc3n2)c2ccccc12` to `CN(C)CCCN(C(=O)c1cc(-c2cccs2)nc2ccccc12)c1nc2c(F)cccc2s1.Cl`, the “hERG current change (%, negative = inhibition) at 10uM” value falls from 1.36% to -48.8%.

Going from `COc1ccc2[nH]c(=O)c(CN(Cc3cccs3)C(=S)Nc3ccccc3)cc2c1` to `COc1ccc(C2Oc3ccccc3C3=C2C(c2cccs2)n2ncnc2N3)cc1` (centres unmarked), the “hERG current change (%, negative = inhibition) at 10uM” value falls from 16.7% to -52.1%.

Compared with `Fc1ccc(NC(=S)Nc2cccnc2)c(F)c1F`, `CC(=O)N1N=C(c2cccnc2)OC1c1ccc(C(C)C)cc1` (centres unmarked) is lower in “hERG current change (%, negative = inhibition) at 10uM” value: 20.1% for the first, -30.1% for the second.

Compared with `COc1ccccc1CNC(=O)COc1ccc2c(c1)CCC2`, `CCOc1ccc(C(=O)NCC(=O)N2CCc3ccccc3C2)cc1OCC` is higher in “hERG current change (%, negative = inhibition) at 10uM” value: -1.2% for the first, 4.5% for the second.

First: Nc1ncnc2c1ncn2CCOc1ccccc1
Second: O=C(O)COc1ccc(Br)cc1/C=N\Nc1ccccn1
The “hERG current change (%, negative = inhibition) at 10uM” value of the first is lower: 5.18% for the first, 15.2% for the second.

Compared with `Cc1cccc2sc(N(CCCN(C)C)C(=O)c3ccc(Cl)s3)nc12.Cl`, `Cc1cccc2sc(N(CCCN(C)C)C(=O)c3ccco3)nc12.Cl` is lower in “hERG current change (%, negative = inhibition) at 10uM” value: -69.7% for the first, -74.9% for the second.

First: Cc1cccc2sc(N(CCCN(C)C)C(=O)c3nc4ccccc4s3)nc12.Cl
Second: Cc1cccc2sc(N(CCN(C)C)C(=O)c3cc(Cl)sc3Cl)nc12.Cl
The “hERG current change (%, negative = inhibition) at 10uM” value of the first is higher: 4.2% for the first, -22.7% for the second.

Going from `CN(C)CCCN(C(=O)c1ccco1)c1nc2c(F)cc(F)cc2s1.Cl` to `CN(C)CCCN(C(=O)c1ccco1)c1nc2c(F)cccc2s1.Cl`, the “hERG current change (%, negative = inhibition) at 10uM” value falls from -72.2% to -73.2%.

Compared with `CN(C)CCN(C(=O)/C=C/c1cccs1)c1nc2c(F)cc(F)cc2s1.Cl`, `COc1cc2ccccc2cc1C(=O)N(CCN(C)C)c1nc2c(F)cc(F)cc2s1.Cl` is higher in “hERG current change (%, negative = inhibition) at 10uM” value: -47.8% for the first, -10.1% for the second.

First: COc1cccc(N(CC(=O)NCCN2CCOCC2)S(=O)(=O)c2ccccc2)c1
Second: O=C(CN1CCOCC1)Nc1c2c(nc3ccccc13)N(Cc1ccccc1)CC2.O=C(O)C(=O)O
The “hERG current change (%, negative = inhibition) at 10uM” value of the first is higher: -4.96% for the first, -68.9% for the second.

First: O=C(CSc1nc2ccccc2[nH]1)NCCc1ccc(Cl)cc1
Second: CCc1nc2c(c(=O)c3ccccc3n2C)c(=O)n1CCc1ccc(OC)cc1
The “hERG current change (%, negative = inhibition) at 10uM” value of the first is higher: -20.9% for the first, -74.9% for the second.

Going from `CN(C1CCCCC1)S(=O)(=O)c1ccccc1` to `CN(C)c1cc(NC(=O)CN2CCCC2)c2ccccc2n1.O=C(O)C(=O)O`, the “hERG current change (%, negative = inhibition) at 10uM” value falls from -7.01% to -10.3%.

Compared with `COc1cc(OC)cc(C(=O)NC(=S)Nc2cc3oc4ccccc4c3cc2OC)c1`, `COc1cc(C(=O)NCC(=O)N2CC=C(c3ccccc3)CC2)cc(OC)c1OC` is lower in “hERG current change (%, negative = inhibition) at 10uM” value: 18.5% for the first, -51.2% for the second.

First: Cc1cc(/C=C2/C(=O)N(C)C(=S)N2C)c(C)n1C1CC1
Second: O=C(CCN1C(=O)/C(=C/c2ccccc2F)SC1=S)NC1C=CS(=O)(=O)C1 (centres unmarked)
The “hERG current change (%, negative = inhibition) at 10uM” value of the first is lower: 4.03% for the first, 15.3% for the second.

First: CC(C)Oc1ccc(C(=O)Nc2ccc(N3CCCCC3)cc2)cc1
Second: CCOc1ccc(C(=O)c2nc3c(n2O)CCCC3)cc1
The “hERG current change (%, negative = inhibition) at 10uM” value of the first is lower: -2.32% for the first, 18.5% for the second.

Compared with `CS(=O)(=O)N1CCc2ccc(NC(=O)C3CCCO3)cc2C1` (centres unmarked), `CN1CCc2c1nc1ccccc1c2NC(=O)CN1CCCC1` is lower in “hERG current change (%, negative = inhibition) at 10uM” value: 18.8% for the first, -1.61% for the second.

Compared with `CCCNS(=O)(=O)c1ccc(CCC(=O)N2CCOCC2)cc1`, `COCCCNC(=O)CCC(=O)Nc1ccc2nc(N3CCOCC3)cc(C)c2c1` is higher in “hERG current change (%, negative = inhibition) at 10uM” value: 3.77% for the first, 4% for the second.

Compared with `COC(=O)[C@@H](NC(=O)c1ccc2c(c1)S(=O)(=O)c1ccccc1C2=O)C(C)C`, `Cc1ccc(C(=O)OCC(=O)N(C)c2ccccc2)cc1C` is lower in “hERG current change (%, negative = inhibition) at 10uM” value: 8.57% for the first, -9.59% for the second.

Going from `CCCCCC(=O)Nc1c2c(nc3ccccc13)CCC2` to `CCCCCCC(=O)Nc1c2c(nc3ccccc13)N(C)CC2`, the “hERG current change (%, negative = inhibition) at 10uM” value falls from -45.7% to -68%.

First: CCCCCC(=O)Nc1cccc2ccccc12
Second: CCCCCC(=O)Nc1cc(N(C)C)nc2ccccc12
The “hERG current change (%, negative = inhibition) at 10uM” value of the first is higher: -2.38% for the first, -74.9% for the second.

Going from `CCCCC(=O)Nc1cc(N(C)C)nc2ccccc12` to `CCN(CC)CC(=O)Nc1cc(N(C)C)nc2ccccc12.O=C(O)C(=O)O`, the “hERG current change (%, negative = inhibition) at 10uM” value rises from -66.3% to -35.3%.

Going from `CCN(CC)CC(=O)Nc1c2c(nc3ccccc13)N(C)CC2.O=C(O)C(=O)O` to `O=C(CN1CCCC1)Nc1c2c(nc3ccccc13)N(Cc1ccccc1)CC2.O=C(O)C(=O)O`, the “hERG current change (%, negative = inhibition) at 10uM” value falls from 16.5% to 6.05%.

Going from `O=C(CN1CCCCC1)Nc1c2c(nc3ccccc13)N(c1ccccc1)CC2.O=C(O)C(=O)O` to `O=C(c1ccc2c(=O)n3c(nc2c1)CCCCC3)N1CCN(Cc2ccccc2)CC1`, the “hERG current change (%, negative = inhibition) at 10uM” value falls from 3.12% to -2.69%.

Going from `C/C(=N\NC(=S)Nc1cc(S(=O)(=O)N2CCOCC2)ccc1Cl)c1ccc(N2CCOCC2)cc1` to `COc1ccc(C(=O)NCC(=O)N2CC=C(c3ccccc3)CC2)cc1OC`, the “hERG current change (%, negative = inhibition) at 10uM” value falls from 6.22% to -37.9%.

Compared with `COc1ccc(CN(Cc2ccccn2)C(=O)CN2C(=O)C(C)Oc3ccccc32)cc1` (centres unmarked), `COc1ccc(CCn2c(-c3ccccc3)nc3c(c(=O)c4ccccc4n3C)c2=O)cc1` is higher in “hERG current change (%, negative = inhibition) at 10uM” value: -3.36% for the first, 11.3% for the second.

First: CCOC(=O)c1ccc(-c2ccc(/C=C(\C#N)C(=O)NCc3cccs3)o2)cc1
Second: CCOC(=O)C1=C(C)NC(SCC(N)=O)=C(C#N)C1c1cccs1 (centres unmarked)
The “hERG current change (%, negative = inhibition) at 10uM” value of the first is higher: 18% for the first, -13.2% for the second.

Going from `O=c1[nH]ccc2c(O)cccc12` to `O=c1c(-c2ccc(O)cc2O)coc2cc(O)cc(O)c12`, the “hERG current change (%, negative = inhibition) at 10uM” value falls from 20.1% to -4.59%.

First: Cc1cccc(C)c1NC(=O)C1c2cccc[n+]2CC(=O)N1Cc1cccs1.[I-] (centres unmarked)
Second: Cc1cccc(C(=O)NCC(=O)N2CC=C(c3ccccc3)CC2)c1
The “hERG current change (%, negative = inhibition) at 10uM” value of the first is higher: 4.89% for the first, -40.9% for the second.

Going from `O=C(O)/C=C/C(=O)Nc1cccc(C(F)(F)F)c1` to `O=C(NCC(=O)N1CC=C(c2ccccc2)CC1)c1ccco1`, the “hERG current change (%, negative = inhibition) at 10uM” value falls from 7.79% to -78.4%.

Compared with `CCCCN(CCCC)CC(O)Cn1c2ccccc2c(=O)c2ccccc21` (centres unmarked), `CCCN(CCC)CC(O)Cn1c2ccccc2c2ccccc21` (centres unmarked) is higher in “hERG current change (%, negative = inhibition) at 10uM” value: -68% for the first, -32.1% for the second.

Compared with `CC(C)CCN(CCC(C)C)CC(O)Cn1c2ccccc2c(=O)c2ccccc21` (centres unmarked), `COc1ccc(CCn2c(C(C)C)nc3c(c(=O)c4ccccc4n3C)c2=O)cc1` is lower in “hERG current change (%, negative = inhibition) at 10uM” value: -22% for the first, -30% for the second.

First: Brc1ccc(C2C3=C(Nc4ncnn42)c2ccccc2OC3c2ccncc2)cc1 (centres unmarked)
Second: Fc1ccc(C2C3=C(Nc4ncnn42)c2ccccc2OC3c2ccncc2)cc1 (centres unmarked)
The “hERG current change (%, negative = inhibition) at 10uM” value of the first is higher: -32% for the first, -60.4% for the second.

Compared with `c1csc(C2C3=C(Nc4ncnn42)c2ccccc2OC3)c1` (centres unmarked), `Cc1ccc(C2Oc3ccccc3C3=C2C(c2cccs2)n2ncnc2N3)cc1` (centres unmarked) is lower in “hERG current change (%, negative = inhibition) at 10uM” value: 11.4% for the first, -7.55% for the second.

First: Clc1ccc2c(c1)C1=C(C(c3ccncc3)O2)C(c2ccc(Br)cc2)n2ncnc2N1 (centres unmarked)
Second: CCOc1ccc(/C(O)=C2/C(=O)C(=O)N(c3cc(C)on3)C2c2ccc(C(=O)OC)cc2)cc1 (centres unmarked)
The “hERG current change (%, negative = inhibition) at 10uM” value of the first is lower: 4.44% for the first, 11.3% for the second.

First: COc1ccc(C2NC(=O)CCC2[N+](=O)[O-])c(OC)c1OC (centres unmarked)
Second: COCCn1c(C(C)C)nc2oc3ccccc3c(=O)c2c1=O
The “hERG current change (%, negative = inhibition) at 10uM” value of the first is higher: 12.2% for the first, 3.05% for the second.

Compared with `CSCCC(NC(=O)c1ccco1)C(=O)N1CC=C(c2ccccc2)CC1` (centres unmarked), `COc1ccccc1C(=O)NCC(=O)N1CC=C(c2ccccc2)CC1` is higher in “hERG current change (%, negative = inhibition) at 10uM” value: -48% for the first, 6.76% for the second.

Compared with `CCOc1ccc(C(=O)NCC(=O)N2CCCCCCC2)cc1OCC`, `CCOC(=O)N1CCN(C(=O)COC(=O)COc2c(C)cc(C)cc2C)CC1` is lower in “hERG current change (%, negative = inhibition) at 10uM” value: 1.47% for the first, -9.8% for the second.

Going from `Nc1nnc(Cc2cccc(Br)c2)s1` to `COc1ccc2c(=O)c3c(=O)n(CCc4ccccc4)c(C(C)C)nc3oc2c1`, the “hERG current change (%, negative = inhibition) at 10uM” value rises from 3.51% to 5.79%.

Going from `COCCNC(=O)COc1ccc(C)cc1C` to `CCCCNC(=S)N(C)/N=C/c1ccc(OCC(=O)Nc2ccc(OC)cc2)c(OC)c1`, the “hERG current change (%, negative = inhibition) at 10uM” value falls from 10.4% to -4.23%.

Going from `COc1ccc(CCn2c(-c3ccc(OC)cc3)nc3c(c(=O)c4ccccc4n3C)c2=O)cc1` to `COc1ccc(CCn2c(C)nc3c(c(=O)c4ccccc4n3C)c2=O)cc1`, the “hERG current change (%, negative = inhibition) at 10uM” value falls from 11.4% to -61.4%.

Going from `COc1ccc(Cn2c(C)nc3c(c(=O)c4ccccc4n3C)c2=O)cc1` to `COc1ccc(CCn2c(C(C)C)nc3oc4ccccc4c(=O)c3c2=O)cc1`, the “hERG current change (%, negative = inhibition) at 10uM” value falls from -44.5% to -75.3%.

Reference: paper PMC4336329 (PLoS ONE, 2015)
